The whole screen tested about 5,500 compounds, of which about 2,000 (36%) were called active. About 18% were inconclusive and are not listed. No stated cut-off is given here; in the data, active means normalized growth mostly below about 0.91 (no sharp cut-off); inconclusive means no clear call, values can overlap the other calls; inactive means mostly above about 0.92. The list shows a part of the results.
Assay: chemical genetic growth profiling, strain panel (AID 1159580);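 further: tested at 20 µM; growth read once vehicle control cultures reached saturation at 30 °C; 1 = growth at the plate median or of vehicle wells; lower values mean less growth of the strain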
Settings: S. cerevisiae deletion strains, growth OD

Measured: normalized growth

C[C@]12CCC(=O)C=C1CCc1ccc(O)cc12
inactive: locus YBR021W, strain FUR4, hits give low values 1.03 | locus YBR229C, strain ROT2, hits give low values 1 | locus YCL029C, strain bik1, hits give low values 0.992 | locus YDL035C, strain GPR1, hits give low values 1.04 | locus YDL074C, strain BRE1, hits give low values 1.04 | locus YDL101C, strain DUN1, hits give low values 1.01 | locus YDL134C, strain PPH21, hits give low values 1 | locus YDL185W, strain tfp1, hits give low values 0.992 | locus YDL192W, strain arf1, hits give low values 0.998 | locus YDR101C, strain arx1, hits give low values 0.984 | locus YDR150W, strain NUM1, hits give low values 1 | locus YDR162C, strain NBP2, hits give low values 1.01 | locus YDR318W, strain mcm21, hits give low values 0.986 | locus YDR388W, hits give low values 0.991 | locus YDR502C, strain sam2, hits give low values 0.968 | locus YEL061C, strain CIN8, hits give low values 1 | locus YER110C, hits give low values 0.982 | locus YER155C, strain BEM2, hits give low values 0.996 | locus YER167W, strain BCK2, hits give low values 1.02 | locus YGL078C, strain dbp3, hits give low values 0.995 | locus YGL086W, strain mad1, hits give low values 0.982 | locus YGL248W, strain PDE1, hits give low values 0.996 | locus YGR078C, strain PAC10, hits give low values 0.998 | locus YGR135W, strain pre9, hits give low values 0.973 | locus YGR252W, strain gcn5, hits give low values 0.961 | locus YHR030C, strain SLT2, hits give low values 1.01 | locus YHR079C, strain IRE1 (second series), hits give low values 0.989 | locus YHR094C, strain hxt1, hits give low values 0.993 | locus YHR129C, strain ARP1, hits give low values 1 | locus YHR200W, strain rpn10, hits give low values 0.989 | locus YIL066C, strain RNR3, hits give low values 1.02 | locus YIL073C, strain SPO22, hits give low values 1.04 | locus YIL125W, strain kgd1, hits give low values 0.987 | locus YIR030C, strain dcg1, hits give low values 1.01 | locus YJL095W, strain BCK1, hits give low values 1 | locus YJL134W, strain LCB3, hits give low values 1.01 | locus YJL168C, strain set2, hits give low values 0.987 | locus YJL187C, strain SWE1 (second series), hits give low values 1 | locus YJR043C, strain POL32, hits give low values 1.01 | locus YKL009W, strain mrt4, hits give low values 1.03 | locus YKL068W, hits give low values 0.991 | locus YKL085W, strain MDH1 (second series), hits give low values 0.999 | locus YKL085W, strain MDH1, hits give low values 0.999 | locus YKL190W, strain CNB1, hits give low values 1.01 | locus YKR001C, strain vps1, hits give low values 0.977 | locus YLR039C, strain RIC1, hits give low values 1.06 | locus YLR058C, strain SHM2, hits give low values 1.02 | locus YLR102C, strain apc9, hits give low values 0.994 | locus YLR262C, strain YPT6, hits give low values 1.07 | locus YLR268W, strain sec22, hits give low values 0.98 | locus YLR342W, strain FKS1 (second series), hits give low values 0.997 | locus YLR371W, strain rom2, hits give low values 0.994 | locus YLR418C, strain cdc73, hits give low values 0.982 | locus YML016C, strain PPZ1, hits give low values 1.01 | locus YML032C, strain rad52, hits give low values 0.982 | locus YML124C, strain tub3, hits give low values 0.979 | locus YMR078C, strain ctf18, hits give low values 0.987 | locus YMR223W, strain ubp8, hits give low values 0.988 | locus YMR307W, strain GAS1, hits give low values 1.04 | locus YNL067W, strain RPL9B, hits give low values 0.999 | locus YNL233W, strain BNI4, hits give low values 0.99 | locus YNL250W, strain rad50, hits give low values 1.01 | locus YNL271C, strain bni1, hits give low values 0.982 | locus YNL298W, strain CLA4, hits give low values 0.987 | locus YNL307C, strain MCK1, hits give low values 0.983 | locus YNR052C, strain pop2, hits give low values 0.982 | locus YOL012C, strain htz1 1.09 | locus YOL147C, strain pex11, hits give low values 0.994 | locus YOR061W, strain CKA2, hits give low values 1.03 | locus YOR069W, strain VPS5, hits give low values 1.01 | locus YOR136W, strain idh2, hits give low values 0.97 | locus YOR144C, strain elg1, hits give low values 0.985 | locus YOR184W, strain ser1, hits give low values 1.03 | locus YOR316C, strain cot1, hits give low values 0.99 | locus YPL241C, strain CIN2, hits give low values 1 | locus YPR119W, strain clb2, hits give low values 0.986 | locus YPR141C, strain kar3, hits give low values 0.994 | locus YPR163C, strain tif3, hits give low values 0.984 | locus YPR167C, strain met16, hits give low values 0.987 | strain wtn01, hits give low values 0.992

Reference: PubChem BioAssay AID1159580 (chemical genetic matrix, 2015)
